The panel holds about 83,000 compounds, 20% with a hit somewhere; the sample as a whole holds those more often.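 Activity criterion: percent growth below 10, measured after cells in 96-well plates were exposed to a single compound concentration for 48 hours.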 Calls of active or inactive are those of the source.
What follows are compounds tested on OVCAR-3 ovarian (assay: NCI-60 one-dose screen, 48 h (100 = growth as untreated, 0 = no growth, -100 = all killed)). Conditions: 10 µM unless noted.
For `O=C(NNc1nc2cc(F)c(F)cc2n2cccc12)c1ccncn1`, the growth was 12.7% (inactive).
In the case of `O=C(CCCCCCN1CC(=O)N2[C@@H](c3ccc(Cl)c(F)c3)c3[nH]c4ccccc4c3C[C@H]2C1=O)NO`, the growth is reported as 83.6% (inactive).
For `Cc1ccc(/C=C/CC(=O)Nc2ccc(C(=O)Nc3ccc(F)cc3N)cc2)cn1`, the growth was 79.5% (inactive).
`O=C(NNc1nc2cc(F)cc(F)c2n2cccc12)c1ncccn1` was tested, and the growth was 16.3% (inactive).
`O=C1[C@@H]2Cc3c([nH]c4ccccc34)[C@H](c3c(Cl)cccc3Cl)N2C(=O)CN1C1CCN(Cc2ccccc2)CC1` was tested, and the growth was 81.4% (inactive).
For `COc1cc(/C=N/n2cnc3oc(-c4ccccc4)cc3c2=N)cc(CN2CCCC2)c1O`, the growth was 104% (inactive).

The compounds below were run on HS 578T breast in the same assay as above. Conditions: 10 µM unless noted.
In the case of `C#C[C@]1(O)CC[C@H]2[C@@H]3CC=C4c5sc(Nc6cccc(C)n6)nc5CC[C@]4(C)[C@H]3CC[C@@]21C`, the growth is reported as -15.8% (active).
In the case of `Clc1ccc(-c2csc(N/N=C/c3nc4ccccc4n3C3CC3)n2)cc1`, the growth is reported as 106% (inactive).
`O=C(NNc1nc2cc(F)c(F)cc2n2cccc12)c1ccncn1` was tested, and the growth was 48.2% (inactive).
For `CCn1c2ccc(/C=N/NS(=O)(=O)CCN(C)C)cc2c2cc(/C=N/NS(=O)(=O)CCN(C)C)ccc21`, the growth was 91.1% (inactive).
For `COc1ccc(-c2nnc(/N=C3/C(=O)Nc4ccc(Br)cc43)o2)cc1`, the growth was 116% (inactive).
With `O=C(CCCCCCN1CC(=O)N2[C@@H](c3ccc(Cl)c(F)c3)c3[nH]c4ccccc4c3C[C@H]2C1=O)NO` the growth was 98.4% (inactive).
`O=C(N/N=C\c1ccc(Cl)cc1)c1ccc2nc(-c3ccc(Br)cc3)[nH]c2c1` was tested, and the growth was 15.6% (inactive).
